Assay results: PubChem BioAssay AID651602 (The Scripps Research Institute Molecular Screening Center, 2012)
In all, about 360,000 compounds went through this assay and about 950 (0.26%) were called active. The sample holds actives, similar compounds and a random draw of the others, so the mix is not that of the screen. Unmarked numbers belong to inactive results. Cut-off read from the data, not from the text of the source: active = inhibition above about 11%; inactive = the rest.

Assay: growth loss of phage-infected E. coli, primary screen, RecBCD inhibitor project, absorbance, with phage, HTS (AID 651602)
Conditions: at 11.9 µM, active compounds read high

| SMILES | inhibition |
| --- | --- |
| C[C@H](O)[C@@H]1CN2CCc3ccc(-c4ccc5c(c4)OCO5)cc3[C@@H]2C[C@@H]1N(C)C(=O)C1CCCCC1 | 4.59% |
| C=CC1=C(C(=O)O)N2C(=O)[C@@H](NC(=O)/C(=N\OCC(=O)O)c3csc(N)n3)[C@H]2SC1 | 99.8% (active) |
| CCOC(=O)NN1C(=O)c2ccccc2NC1c1cccc(O)c1 (centres undefined) | 2.82% |
| O=C(COc1cc(Cl)c(Cl)cc1Cl)NCCc1ccccn1 | -0.15% |
| CN1CCCCC(NC(=O)C(C)(C)C)C1=O (centres undefined) | 2.65% |
| CCOC(=O)c1ccc(NC(=O)CS(=O)(=O)c2cn(CC)c3ccccc23)cc1 | 0.46% |
| C=CCn1c(=O)c(C(=O)Nc2ncccc2O)c(O)c2ccccc21 | 3.7% |
| C=CCNC(=O)CSc1nc2sc(C)c(C)c2c(=O)[nH]1 | 97.6% (active) |
| Cc1ccc(NC(=O)Nc2nnc(-c3ccncc3)s2)cc1 | 12.4% (active) |
| COC(=O)[C@]12C[C@H](CC(=O)NCc3cccc(C(F)(F)F)c3)C(=O)N(Cc3ccc4c(c3)OCO4)C1=C[C@H](COCc1ccccc1)O[C@@H]2C | 2.25% |
| COc1ccc(S(=O)(=O)Nc2ccc3c(c2)C(=O)N([C@H](C)CO)C[C@H](C)[C@@H](CN(C)C)OCCCC[C@H](C)O3)cc1 | 2.32% |
| Cc1ccccc1C(=O)N[C@H](C(=O)N1CCC[C@H]1C(=O)NCc1ccccc1)C(C)C | -1.25% |
| Nc1ncnc2c1ncn2[C@@H]1O[C@H](C(=O)N[C@@H](CCc2ccccc2)C(=O)NCC(=O)N2CCOCC2)[C@@H](O)[C@H]1O | 2.03% |
| OC(c1ccc(Cl)cc1)c1ncc(-c2ccc(Cl)cc2)[nH]1 (centres undefined) | 7.68% |
| CC(=O)N1C[C@@H](CO)[C@@H](N(C)C(=O)C(C)(C)C)C[C@H]1c1ccccc1Br | 2.5% |
| O=C(CN1CCN(c2ccc(Cl)cc2)CC1)c1ccccc1 | 4.29% |
| C=CC1=C(C(=O)O)N2C(=O)[C@@H](NC(=O)/C(=N/OCC(=O)O)c3csc(N)n3)[C@H]2SC1 | 102% (active) |
| CN(C)Cc1c(C(=O)N/N=C/c2ccccc2OCc2ccc(F)cc2)nnn1-c1nonc1N | -5.79% |
| O=C(Nc1c(Cl)c(C2CC2)nn1-c1ccccc1)C(Cl)(Cl)Cl | 1.86% |
| Cc1cccc(C)c1NC(=O)CN1CCN(c2ccc(F)cc2)CC1 | 2.55% |
| COc1cc(NC(=O)CSc2ccc(-c3cccnc3)nn2)cc(OC)c1 | 0.39% |
| COc1cccc(C(O)c2ncc(-c3ccc4ccccc4c3)[nH]2)c1 (centres undefined) | 12.1% (active) |
| COc1cccc(CNC(=O)c2nnn(CC(=O)Nc3cc(Cl)ccc3C)c2N)c1 | -1.55% |
| COC(=O)N1Cc2ccnnc2CC1c1ccccc1Br (centres undefined) | 3.01% |
| N#Cc1ccc(OCCCN2CCC(C(O)(c3ccccc3)c3ccccc3)CC2)c(F)c1 | 0.63% |
| O=C(N[C@H](Cc1ccccc1)C(=O)N1CCCN(Cc2cccs2)CC1)[C@H]1O[C@@H](n2ccc(=O)[nH]c2=O)[C@H](O)[C@@H]1O | 3.33% |
| COc1ccccc1-c1ccc([C@@H]2C[C@H]3[C@H](CON3C)CN2S(=O)(=O)c2cc(Cl)cc(Cl)c2)cc1 | 3.4% |

| SMILES | inhibition |
| --- | --- |
| Cc1cc(N2CCN(C(=O)OC(C)(C)C)C[C@H]2C)ccc1N1CCN(Cc2ccccc2)[C@H](C)C1 | 7.28% |
| Cc1ccc2nc(CN(C)C(=O)[C@@H](Cc3ccccc3)NC(=O)[C@H]3O[C@@H](n4ccc(=O)[nH]c4=O)[C@H](O)[C@@H]3O)[nH]c2c1 | 2.03% |
| COc1cccc(CNC(=O)[C@H]2CCCN2C(=O)[C@H]2CCCN2C(=O)C2CCCCC2)c1 | 2.87% |
| Cc1cccc(NC(=O)Cn2cc(C(=O)c3ccco3)c3ccccc32)c1 | 16.3% (active) |
| CCc1ccc(C2=CC(=O)CC(C)(C)C2=O)cc1 | 1.83% |
| COC(=O)C1=C(C)N(Cc2ccc(C(F)(F)F)cc2)C(=NCc2ccc(C(F)(F)F)cc2)NC1c1cccc(Cl)c1 (centres undefined) | 1.58% |
| Cc1cccc(NS(=O)(=O)c2cccc(C(=O)NNC(=O)c3ccccc3O)c2)c1 | 5.15% |
| CC(C)(C)C(=O)Nc1c(Br)c(C2CC2)nn1-c1ccccc1 | 97.8% (active) |
| O=C(CSc1ccc(-c2ccc(-n3cccn3)cc2)nn1)Nc1ccc([N+](=O)[O-])cc1 | -0.99% |
| CCN1C(=O)N[C@@H]2C[C@H](C(=O)N3CCCC3)[C@H](C)[C@H](c3ccccc3)C[C@@H]21 | 4.26% |
| C=CCN=C1NC(c2ccccc2)C(C(=O)OC)=C(C)N1Cc1ccc(C(F)(F)F)cc1 (centres undefined) | 3.49% |
| C[C@H]1CN([C@@H](C)CO)C(=O)CCCn2nncc2CO[C@@H]1CN(C)C(=O)Nc1ccc(N2CCN(C)CC2)cc1 | 0.4% |
| O=C(NNC(=O)c1cc(S(=O)(=O)N2CCCCC2)ccc1Cl)c1ccccc1O | 1.7% |
| Nc1nc2c(ncn2[C@@H]2O[C@H](C(=O)N[C@H](Cc3ccccc3)C(=O)NCC3CCCCC3)[C@@H](O)[C@H]2O)c(=O)[nH]1 | 0.31% |
| COC(=O)c1cc2c(c3c4cc(F)ccc4n(S(=O)(=O)c4ccccc4)c13)C(=O)N(Cc1ccccc1OC)C2 | 0.23% |
| C/C(=N\Nc1ccc(Cl)nn1)c1ccccc1O | -5.1% |
| CCOC(=O)/C=C/c1ccccc1O | 4.3% |
| CC(C)(C)OC(=O)N/N=C/c1ccc(C(=O)O)cc1 | 1.87% |
| CCN(CC)S(=O)(=O)c1ccc(N2CCCC2)c(NC(=O)c2ccc([N+](=O)[O-])o2)c1 | 0.78% |
| NC(=O)c1ncn([C@@H]2O[C@H](C(=O)O)[C@@H](O)[C@H]2O)n1 | 0.63% |
| CCCN1C(=O)c2[nH]nc(-c3ccccc3)c2C1c1ccccc1 (centres undefined) | 1.78% |
| COC(=O)C1=C(C)N(Cc2ccccc2C(F)(F)F)C(=NCc2ccc(C(F)(F)F)cc2)NC1c1ccc(F)cc1 (centres undefined) | 7.76% |
| COC(=O)C1=C(C)NC(=S)NC1c1ccc(OC)cc1 (centres undefined) | 3.49% |
| Cn1ccc(=Nc2ccc(NC(=O)c3ccc(N=c4ccn(C)c5ccc([N+](=O)[O-])cc45)cc3)cc2)cc1 | 70.7% (active) |
| O=C(c1ccccn1)c1ncc(C(F)(F)F)cc1Cl | 2.12% |
| O=c1[nH]c(-c2ccccc2)cn1C1CCN(Cc2ccc(-c3nc4ccc(F)cc4nc3-c3ccccc3)cc2)CC1 | 0.95% |
| O=C(Nc1ccc(F)cc1)C1CCN(C(=O)c2ccc([N+](=O)[O-])cc2)CC1 | 1.84% |

| SMILES | inhibition |
| --- | --- |
| COc1cccc(-c2cc(CNC(=O)[C@@H](Cc3ccccc3)NC(=O)[C@H]3O[C@@H](n4cnc(C(N)=O)n4)[C@H](O)[C@@H]3O)no2)c1 | 2.06% |
| O=C(N[C@H](C(=O)N1CCC[C@H]1C(=O)NCCc1ccccc1Cl)c1ccccc1)c1ccccc1 | 0.16% |
| CCN1CCN(C(=O)N[C@@H](C(=O)N[C@@H]2C(=O)N3C(C(=O)O)=C(CSc4nnnn4C)CS[C@H]23)c2ccc(O)cc2)C(=O)C1=O | 103% (active) |
| COc1ccccc1NC(=S)N1CCN(c2ccc(F)cc2)CC1 | 2.7% |
| ON=C1/C(=N\O)CC2(C/C1=N/O)OCCO2 | 13.7% (active) |
| COc1ccc(C2=CN(Cc3ccccc3)C(c3ccc(OC)cc3)CC2=O)cc1 (centres undefined) | 3.64% |
| CC(C)Oc1ccc(/C=N/NC(=O)c2nnn(-c3nonc3N)c2CN(C)C2CCCCC2)cc1 | 2.44% |
| Cc1ccc(/C=N/NC(=O)C2=NNC(c3ccccc3)(c3ccccc3)C2)c(O)c1 | 16.3% (active) |
| CCOC(=O)c1ccc(NC(=O)CCn2c(=O)oc3ccccc32)cc1 | 1.49% |
| COC(=O)[C@H](CC(C)C)NS(=O)(=O)c1c(F)cccc1F | 4.61% |
| O=[N+]([O-])c1cc([N+](=O)[O-])c2cccnc2c1O | -2.95% |
| CCOc1ccc(Cn2nnc(C(=O)Nc3ccc(OC)cc3OC)c2N)cc1 | 10.9% (active) |
| COC(=O)C(C(=O)OC)c1ccccc1NS(=O)(=O)c1cccc2ccccc12 | 3.8% |
| C#CCN([C@@H](C)C(=O)OCC)S(=O)(=O)c1ccc(Br)cc1F | 1.36% |
| Cc1ccc(C)c(CN2CCC(CNC(=O)C3CCCN(c4ncnc5c4nc4n5CCCCC4)C3)CC2)c1 (centres undefined) | 3.47% |
| Nc1ccn([C@@H]2O[C@H](C(=O)N[C@H]3CCCCNC3=O)[C@@H](O)[C@H]2O)c(=O)n1 | 1.72% |
| Nc1nc2c(ncn2[C@@H]2O[C@H](C(=O)N[C@@H](Cc3ccccc3)C(=O)NCc3ccccc3)[C@@H](O)[C@H]2O)c(=O)[nH]1 | 3.17% |
| O=C(NC(Nc1nc2ccc([N+](=O)[O-])cc2s1)(C(F)(F)F)C(F)(F)F)c1ccccc1 | 12.8% (active) |
| COC(=O)c1c(-c2ccc(OC)cc2)c2c(c3c4ccccc4n(S(=O)(=O)c4ccc(C)cc4)c13)C(=O)N(C)C2 | 1.94% |
| CCOC(=O)CNC(=O)N(C)[C@H]1C[C@H]2c3[nH]c4c(-c5ccc6c(c5)OCO6)cccc4c3CCN2C(=O)[C@H]1[C@H](C)O | 1.25% |
| C=C1c2c(Cl)ccc(O)c2C(O)=C2C(=O)[C@]3(O)C(O)=C(C(N)=O)C(=O)[C@@H](N(C)C)[C@@H]3[C@@H](O)C12 (some centres undefined) | 102% (active) |
| COC(=O)[C@]12C[C@H](CC(=O)NCc3ccc(C)o3)C(=O)N(CCC3=CCCCC3)C1=C[C@H](C(C)(C)C)O[C@@H]2C | 1.32% |
| O=C(C(=O)N1CCC(CNS(=O)(=O)Cc2ccccc2)CC1)c1cc2ccccc2o1 | 1.63% |
| CN(O)C(=S)c1ccccc1 | 28.3% (active) |
| CCn1c(=O)cc(SCC(=O)NCc2ccc3c(c2)OCO3)c2ccccc21 | 1.95% |
